Sampled rows, rich in hits. Any-hit rate of the full collection: about 19%.
TDP1 cell CPT = DT40-hTDP1 cell growth loss with CPT; Potency, µM (series often up to 46.2 µM), for inactives: top-dose activity change, negative = growth inhibition, hits mostly inhibitors; 420,000 compounds, 12% hits; chicken DT40 Tdp1-/-;hTDP1 cells + 20 nM CPT, ATP luminescence, 48 h; further: potency means the concentration at half of the fitted maximal effect; on the % scale 0 is the no-effect control and ±100 the full control effect; nearly all actives have a fitted effect of over 55% in size
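Chicken DT40 Tdp1-/- cells stably complemented with human TDP1 were seeded at 400 cells/well in medium containing 20 nM camptothecin, exposed to pin-transferred compounds, and grown at 37 °C for at least 48 hr. Viability was read as ATP luminescence.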
SW480 rereplic = DNA re-replication induction in SW480 cells | SW480 DNA re-replication, Hoechst DNA content imaging, 48 h | Potency, µM (top dose mostly 46.1 µM), for the others: at the top dose re-replication activation, hits mostly activators | 340,000 compounds, 1.8% hits; further: potency means the concentration at half of the fitted maximal effect; % of control where 0% means no effect; nearly all actives have a fitted effect of over 55% in size
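Cells (250 per well) received 23 nL compound or DMSO by pin tool and were kept 48 hr at 37 C, 5% CO2. Nuclei were then stained with Hoechst for 40 min and scanned for DNA content.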
MCF10A rereplic = DNA re-replication induction in MCF 10a cells; MCF 10A DNA re-replication, Hoechst nuclear intensity, 48 h; Potency, µM (top dose mostly 46.1 µM), for inactives: top-dose activity, positive = re-replication, hits mostly activators; 350,000 compounds, 2.9% hits; further: potency means the concentration at half of the fitted maximal effect; % of control where 0% means no effect; nearly all actives have a fitted effect of over 50% in size
IL-1B inflam inh = inflammasome signaling inhibition, IL-1 beta readout; THP-1 LPS/ATP IL-1B secretion, AlphaLISA, 16 h; active compounds read low; activity change, % at 57.5 µM; 360,000 compounds, 4.7% hits; in the data active means activity change below about -50%; inconclusive means mostly about -30% to -49%; further: on the % scale 0 is the no-effect control and ±100 the full control effect
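Secreted IL-1B measured by AlphaLISA bead assay after 16 h compound exposure of THP-1 cells; compounds (final up to 57.5 uM) added 1 h before LPS (250 ng/mL) and ATP (1.25 mM) stimulation; lower signal means less secretion.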
Chronic BCR inh = inhibitors of chronic active B-cell receptor signaling | Potency, µM (series often up to 46.1 µM), without a hit: top-dose activity change, negative = inhibition, hits mostly inhibitors | ABC-DLBCL IkBa-CBG/CBR reporter, luminescence ratio, 4 h | 340,000 compounds, 0.05% hits; active means well fitted inhibition curve with a large enough effect in the signal ratio, with a control signal flat, not every such curve was filed as active; inconclusive means small, poorly fitted or top-dose-only effect, or effect the other way, or a change in a side signal; the % refers to the signal ratio;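 further: potency means the concentration at half of the fitted maximal effect; plate controls were basal doxycycline-induced cells for no effect and cells given 10 µM MG132 for full effect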
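Doxycycline induced both beetle luciferases in TMD8 lymphoma cells; IKK-driven degradation limits the IkappaBalpha-fused green signal, while red luminescence normalises for cell number and nonspecific effects. Compounds tested up to 46 uM, 4 hrs.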
TDP1 cell noCPT = qHTS for Inhibitors of human tyrosyl-DNA phosphodiesterase 1 (TDP1): qHTS in cells in absence of CPT; DT40 Tdp1-/- hTDP1 cells, no CPT, ATP luminescence, 48 h; Potency, µM (series often up to 46.2 µM), without a hit: at the top dose activity change, negative = growth inhibition, hits mostly inhibitors; 420,000 compounds, 15% hits; further: potency means the concentration at half of the fitted maximal effect; on the % scale 0 is the no-effect control and ±100 the full control effect; nearly all actives have a fitted effect of over 55% in size
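A cellular qHTS used chicken DT40 cells lacking endogenous Tdp1 but carrying stably transfected human TDP1. Compounds were applied without camptothecin, and cell growth kinetics were judged by ATP-dependent luminescence after ≥48 hr.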
An asterisk follows results filed as active; [ ] = another dose, or the depositor's remark. Unless noted, the call rests on the fitted dose curve; in most records, active means well fitted curve in the direction sought with a large enough effect; inconclusive means small, poorly fitted or top-dose-only effect, or another doubt; inactive means no such curve, though single readings can be large; an effect the other way counts as inactive or inconclusive.

OC(COc1ccc2c(c1)CCC2)Cn1cnc2ccccc21 (configuration not stated) was read as TDP1 cell CPT 10µM*, SW480 rereplic -1%, MCF10A rereplic 9%, IL-1B inflam inh 1, Chronic BCR inh -14% and TDP1 cell noCPT 18µM*.
`Cc1c(C(=O)NCC2Cc3cccc(-c4cncnc4)c3O2)c(-c2ccccc2)nn1-c1ccccc1` (configuration not stated) gave TDP1 cell CPT -8%[9.04 µM] and TDP1 cell noCPT -16%.
For Cc1cc(-c2ccc(C)c(S(=O)(=O)NC(c3cccs3)C(C)C)c2)on1 (configuration not stated) the results were TDP1 cell CPT 18µM* and TDP1 cell noCPT 18µM*.
`O=C(O)c1ccc(N2C(=O)/C(=C\c3ccccc3)N=C2c2ccccc2)cc1` gave TDP1 cell CPT 11%, SW480 rereplic inconclusive, MCF10A rereplic inconclusive, IL-1B inflam inh -73*, Chronic BCR inh inconclusive and TDP1 cell noCPT -27%.
COC(=O)c1ccccc1OCC(=O)NC1CCCCC1 was read as TDP1 cell CPT -10%, SW480 rereplic -3%, MCF10A rereplic 22%, IL-1B inflam inh 0, Chronic BCR inh inconclusive and TDP1 cell noCPT -14%.
O=[N+]([O-])c1ccccc1CN1CCN(Cc2ccccn2)CC1 was read as TDP1 cell CPT 26µM*, SW480 rereplic -73%, MCF10A rereplic 5%, IL-1B inflam inh -9, Chronic BCR inh 0% and TDP1 cell noCPT inconclusive.
COc1ccc(-c2[nH]ncc2[C@@H]2C[C@H]3CN(Cc4ccccc4C)C(=O)[C@]34CCCN24)cc1 was read as TDP1 cell CPT inconclusive, SW480 rereplic -101%, MCF10A rereplic 18%, IL-1B inflam inh -15, Chronic BCR inh 1% and TDP1 cell noCPT inconclusive.
`CC(=O)N1CCN(CC(=O)Nc2ccc(C)c(S(=O)(=O)N(C)C)c2)CC1` gave TDP1 cell CPT -10%, SW480 rereplic -19%, MCF10A rereplic inconclusive, IL-1B inflam inh -13, Chronic BCR inh 4% and TDP1 cell noCPT inconclusive.
`CC(NC(=O)c1ccccc1F)C12CC3CC(CC(C3)C1)C2` (configuration not stated) gave TDP1 cell CPT 21µM*, SW480 rereplic -18%, MCF10A rereplic -2%, IL-1B inflam inh 9, Chronic BCR inh 4% and TDP1 cell noCPT inconclusive.
`Cc1ccc(CCNC(=O)C2CCN(Cc3nc(-c4ccccc4C)oc3C)CC2)cc1` gave TDP1 cell CPT 13µM* and TDP1 cell noCPT 18µM*.
Screening Cc1cc(C(O)c2ncc(-c3ccc(Oc4ccccc4)cc3)[nH]2)ccc1F (configuration not stated) returned TDP1 cell CPT 18µM*, IL-1B inflam inh -53* and TDP1 cell noCPT inconclusive.
For O=C(C[n+]1cccc(Br)c1)c1ccccc1 the results were TDP1 cell CPT -5%, SW480 rereplic -1%, MCF10A rereplic 0%, IL-1B inflam inh 5, Chronic BCR inh -1% and TDP1 cell noCPT 9%.
COc1cccc(C2CC(c3cccs3)=NN2C(=O)CSc2nc3ccccc3s2)c1OC (configuration not stated) was read as TDP1 cell CPT 15µM*, SW480 rereplic inconclusive, MCF10A rereplic inconclusive, IL-1B inflam inh 0, Chronic BCR inh 5% and TDP1 cell noCPT 13µM*.
Screening Cc1ccc(C(=O)CCNc2cccc(Br)c2)o1 returned TDP1 cell CPT 21µM*, SW480 rereplic 0%, MCF10A rereplic inconclusive, IL-1B inflam inh -13, Chronic BCR inh 0% and TDP1 cell noCPT 18µM*.
For CCOc1ccc(NC(=O)CSc2ncc3c(n2)-c2ccccc2N(Cc2ccccc2C)S3(=O)=O)cc1 the results were TDP1 cell CPT -29% and TDP1 cell noCPT -26%.
`Oc1ccc2ccccc2c1/C=C/c1ccc2c(Br)cc(Br)c(O)c2n1` gave TDP1 cell CPT 3.7µM*, SW480 rereplic 18µM*, MCF10A rereplic 8.2µM*, IL-1B inflam inh 11 and TDP1 cell noCPT 5.2µM*.
For Cc1cccc(N2CCN(S(=O)(=O)c3csc(C(N)=O)c3)CC2)c1C the results were TDP1 cell CPT 12µM* and TDP1 cell noCPT 21µM*.
For COc1ccc(CNC(=O)C(=O)NCC2CCCO2)cc1 (configuration not stated) the results were TDP1 cell CPT 16µM*, SW480 rereplic -27%, MCF10A rereplic inconclusive, IL-1B inflam inh 3, Chronic BCR inh 0% and TDP1 cell noCPT 21µM*.
Screening CC(=O)N1CCC[C@H]1C(=O)NCC1Cc2cc(C)cc(-c3ccc(Cl)cc3)c2O1 (some centres not stated) returned TDP1 cell CPT -12%[9.04 µM] and TDP1 cell noCPT -22%.
`COC1=C(OC)C(=O)c2ccccc2C1=O` gave TDP1 cell CPT 7.9µM* and TDP1 cell noCPT 8.9µM*.
For Cc1cc(NS(=O)(=O)c2ccc(NC(=O)CSc3nc4ncc(Br)cc4[nH]3)cc2)nc(C)n1 the results were TDP1 cell CPT 13%, SW480 rereplic -5%, MCF10A rereplic 11%, IL-1B inflam inh 0, Chronic BCR inh 1% and TDP1 cell noCPT 1%.
Screening COC(=O)CC1[C@@]2(C)C[C@@]34OC5(C)OC6(CC[C@@]7(C)C(c8ccoc8)OC(=O)C(C(C)=O)C7[C@]6(O5)C(O)[C@@]3(O)C2O)[C@]14C (some centres not stated) returned TDP1 cell CPT -10% and TDP1 cell noCPT 2%.
Screening CO[C@@]12[C@@H]3N[C@@H]3CN1C1=C(C(=O)C(N)=C(C)C1=O)[C@@H]2COC(N)=O returned TDP1 cell CPT 0.12µM*, SW480 rereplic inconclusive, MCF10A rereplic inconclusive, IL-1B inflam inh 21 and TDP1 cell noCPT 0.1µM*.
O=C(N/N=C/c1ccc(N2CCOCC2)cc1)c1ccccc1OCCOc1ccccc1 was read as TDP1 cell CPT 16µM*, SW480 rereplic inconclusive, MCF10A rereplic inconclusive, IL-1B inflam inh -65*, Chronic BCR inh inconclusive and TDP1 cell noCPT inconclusive.
`O=C(CSc1ncc(-c2ccccc2)[nH]1)Nc1ccccc1` gave TDP1 cell CPT inconclusive, SW480 rereplic 0%, MCF10A rereplic inconclusive, IL-1B inflam inh -10, Chronic BCR inh inconclusive and TDP1 cell noCPT inconclusive.
